Experimental data published in PubChem BioAssay AID1159580 (chemical genetic matrix, 2015).
The campaign covered roughly 5,500 compounds. About 2,000 (36%) were called active. Inconclusive results (about 18%) are left out. This is one part of the list. Unmarked numbers belong to inactive results. Rule as the data show it: active = normalized growth mostly below about 0.91 (no sharp cut-off); inconclusive = no clear call, values can overlap the other calls; inactive = mostly above about 0.92.

Assay: chemical genetic growth profiling, strain panel (AID 1159580);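 also: tested at 20 µM; growth read once vehicle control cultures reached saturation at 30 °C; 1 = growth at the plate median or of vehicle wells; lower values mean less growth of the strain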
Conditions: growth OD

COc1ccc2cc3[n+](cc2c1OC)CCc1cc2c(cc1-3)OCO2
normalized growth (S. cerevisiae deletion strains, locus YJR075W, strain HOC1, stronger effect = lower value): 0.394 (active)
normalized growth (S. cerevisiae deletion strains, locus YKL009W, strain mrt4, stronger effect = lower value): 0.922
normalized growth (S. cerevisiae deletion strains, locus YKL068W, stronger effect = lower value): 1
normalized growth (S. cerevisiae deletion strains, locus YKL085W, strain MDH1 (second series), stronger effect = lower value): 0.996
normalized growth (S. cerevisiae deletion strains, locus YKL085W, strain MDH1, stronger effect = lower value): 0.996
normalized growth (S. cerevisiae deletion strains, locus YKL160W, strain elf1, stronger effect = lower value): 0.985
normalized growth (S. cerevisiae deletion strains, locus YKL190W, strain CNB1, stronger effect = lower value): 0.293 (active)
normalized growth (S. cerevisiae deletion strains, locus YKR001C, strain vps1, stronger effect = lower value): 0.338 (active)
normalized growth (S. cerevisiae deletion strains, locus YKR026C, strain gcn3, stronger effect = lower value): 0.994
normalized growth (S. cerevisiae deletion strains, locus YKR091W, strain srl3, stronger effect = lower value): 0.985
normalized growth (S. cerevisiae deletion strains, locus YLL001W, strain dnm1, stronger effect = lower value): 0.99
normalized growth (S. cerevisiae deletion strains, locus YLL026W, stronger effect = lower value): 1.02
normalized growth (S. cerevisiae deletion strains, locus YLL041C, strain sdh2, stronger effect = lower value): 0.989
normalized growth (S. cerevisiae deletion strains, locus YLR027C, strain aat2, stronger effect = lower value): 0.972
normalized growth (S. cerevisiae deletion strains, locus YLR039C, strain RIC1, stronger effect = lower value): 0.904
normalized growth (S. cerevisiae deletion strains, locus YLR058C, strain SHM2, stronger effect = lower value): 0.409 (active)
normalized growth (S. cerevisiae deletion strains, locus YLR102C, strain apc9, stronger effect = lower value): 0.702 (active)
normalized growth (S. cerevisiae deletion strains, locus YLR113W, strain HOG1, stronger effect = lower value): 0.83 (active)
normalized growth (S. cerevisiae deletion strains, locus YLR221C, strain rsa3, stronger effect = lower value): 1
normalized growth (S. cerevisiae deletion strains, locus YLR258W, strain gsy2, stronger effect = lower value): 0.99
normalized growth (S. cerevisiae deletion strains, locus YLR262C, strain YPT6 (second series), stronger effect = lower value): 1.04
normalized growth (S. cerevisiae deletion strains, locus YLR262C, strain YPT6, stronger effect = lower value): 0.82
normalized growth (S. cerevisiae deletion strains, locus YLR268W, strain sec22, stronger effect = lower value): 0.409 (active)
normalized growth (S. cerevisiae deletion strains, locus YLR320W, strain mms22, stronger effect = lower value): 0.993
normalized growth (S. cerevisiae deletion strains, locus YLR330W, strain CHS5, stronger effect = lower value): 0.711 (active)
normalized growth (S. cerevisiae deletion strains, locus YLR342W, strain FKS1 (second series), stronger effect = lower value): 0.373 (active)
normalized growth (S. cerevisiae deletion strains, locus YLR342W, strain FKS1, stronger effect = lower value): 0.979
normalized growth (S. cerevisiae deletion strains, locus YLR357W, strain rsc2, stronger effect = lower value): 0.948
normalized growth (S. cerevisiae deletion strains, locus YLR370C, strain arc18, stronger effect = lower value): 0.99
normalized growth (S. cerevisiae deletion strains, locus YLR371W, strain rom2, stronger effect = lower value): 0.8 (active)
normalized growth (S. cerevisiae deletion strains, locus YLR384C, strain iki3, stronger effect = lower value): 0.975
normalized growth (S. cerevisiae deletion strains, locus YLR418C, strain cdc73, stronger effect = lower value): 0.478 (active)
normalized growth (S. cerevisiae deletion strains, locus YML016C, strain PPZ1, stronger effect = lower value): 0.413 (active)
normalized growth (S. cerevisiae deletion strains, locus YML032C, strain rad52, stronger effect = lower value): 0.459 (active)
normalized growth (S. cerevisiae deletion strains, locus YML120C, strain ndi1, stronger effect = lower value): 0.996
normalized growth (S. cerevisiae deletion strains, locus YML124C, strain tub3, stronger effect = lower value): 0.652 (active)
normalized growth (S. cerevisiae deletion strains, locus YMR058W, strain fet3, stronger effect = lower value): 0.985
normalized growth (S. cerevisiae deletion strains, locus YMR078C, strain ctf18, stronger effect = lower value): 0.912
normalized growth (S. cerevisiae deletion strains, locus YMR125W, strain sto1, stronger effect = lower value): 0.981
normalized growth (S. cerevisiae deletion strains, locus YMR129W, stronger effect = lower value): 0.991
normalized growth (S. cerevisiae deletion strains, locus YMR205C, strain PFK2, stronger effect = lower value): 0.967
normalized growth (S. cerevisiae deletion strains, locus YMR223W, strain ubp8, stronger effect = lower value): 0.393 (active)
normalized growth (S. cerevisiae deletion strains, locus YMR231W, strain pep5, stronger effect = lower value): 0.995
normalized growth (S. cerevisiae deletion strains, locus YMR263W, strain SAP30, stronger effect = lower value): 0.55 (active)
normalized growth (S. cerevisiae deletion strains, locus YMR307W, strain GAS1, stronger effect = lower value): 0.986
normalized growth (S. cerevisiae deletion strains, locus YNL067W, strain RPL9B, stronger effect = lower value): 0.319 (active)
normalized growth (S. cerevisiae deletion strains, locus YNL071W, strain lat1, stronger effect = lower value): 0.991
normalized growth (S. cerevisiae deletion strains, locus YNL128W, strain TEP1, stronger effect = lower value): 0.518 (active)
normalized growth (S. cerevisiae deletion strains, locus YNL153C, strain GIM3, stronger effect = lower value): 0.701 (active)
normalized growth (S. cerevisiae deletion strains, locus YNL183C, strain NPR1, stronger effect = lower value): 0.855
normalized growth (S. cerevisiae deletion strains, locus YNL209W, strain ssb2, stronger effect = lower value): 0.98
normalized growth (S. cerevisiae deletion strains, locus YNL233W, strain BNI4, stronger effect = lower value): 0.593 (active)
normalized growth (S. cerevisiae deletion strains, locus YNL248C, strain rpa49, stronger effect = lower value): 0.975
normalized growth (S. cerevisiae deletion strains, locus YNL250W, strain rad50, stronger effect = lower value): 0.995
normalized growth (S. cerevisiae deletion strains, locus YNL271C, strain bni1, stronger effect = lower value): 0.963
normalized growth (S. cerevisiae deletion strains, locus YNL298W, strain CLA4, stronger effect = lower value): 0.971
normalized growth (S. cerevisiae deletion strains, locus YNL307C, strain MCK1, stronger effect = lower value): 0.561 (active)
normalized growth (S. cerevisiae deletion strains, locus YNL322C, strain KRE1 (second series), stronger effect = lower value): 0.987
normalized growth (S. cerevisiae deletion strains, locus YNL322C, strain KRE1, stronger effect = lower value): 0.496 (active)
normalized growth (S. cerevisiae deletion strains, locus YNR049C, strain mso1, stronger effect = lower value): 0.998
normalized growth (S. cerevisiae deletion strains, locus YNR052C, strain pop2, stronger effect = lower value): 0.671 (active)
normalized growth (S. cerevisiae deletion strains, locus YOL006C, strain TOP1, stronger effect = lower value): 0.405 (active)
normalized growth (S. cerevisiae deletion strains, locus YOL012C, strain htz1): 2.03 [resistant] (active)
normalized growth (S. cerevisiae deletion strains, locus YOL147C, strain pex11, stronger effect = lower value): 0.603 (active)
normalized growth (S. cerevisiae deletion strains, locus YOR001W, strain rrp6, stronger effect = lower value): 0.973
normalized growth (S. cerevisiae deletion strains, locus YOR061W, strain CKA2, stronger effect = lower value): 0.378 (active)
normalized growth (S. cerevisiae deletion strains, locus YOR069W, strain VPS5, stronger effect = lower value): 0.731 (active)
normalized growth (S. cerevisiae deletion strains, locus YOR070C, strain gyp1, stronger effect = lower value): 0.984
normalized growth (S. cerevisiae deletion strains, locus YOR080W, strain dia2, stronger effect = lower value): 0.992
normalized growth (S. cerevisiae deletion strains, locus YOR083W, strain WHI5, stronger effect = lower value): 0.994
normalized growth (S. cerevisiae deletion strains, locus YOR106W, strain vam3, stronger effect = lower value): 1.02
normalized growth (S. cerevisiae deletion strains, locus YOR136W, strain idh2, stronger effect = lower value): 0.748 (active)
normalized growth (S. cerevisiae deletion strains, locus YOR144C, strain elg1, stronger effect = lower value): 0.586 (active)
normalized growth (S. cerevisiae deletion strains, locus YOR184W, strain ser1, stronger effect = lower value): 0.333 (active)
normalized growth (S. cerevisiae deletion strains, locus YOR231W, strain MKK1, stronger effect = lower value): 0.822 (active)
normalized growth (S. cerevisiae deletion strains, locus YOR265W, strain rbl2, stronger effect = lower value): 0.984
normalized growth (S. cerevisiae deletion strains, locus YOR270C, strain vph1, stronger effect = lower value): 0.976
normalized growth (S. cerevisiae deletion strains, locus YOR290C, strain snf2, stronger effect = lower value): 0.96
normalized growth (S. cerevisiae deletion strains, locus YOR316C, strain cot1, stronger effect = lower value): 0.663 (active)
normalized growth (S. cerevisiae deletion strains, locus YPL051W, strain arl3, stronger effect = lower value): 0.994
normalized growth (S. cerevisiae deletion strains, locus YPL055C, strain LGE1, stronger effect = lower value): 0.525 (active)
normalized growth (S. cerevisiae deletion strains, locus YPL078C, strain atp4, stronger effect = lower value): 0.991
normalized growth (S. cerevisiae deletion strains, locus YPL106C, strain sse1, stronger effect = lower value): 0.964
normalized growth (S. cerevisiae deletion strains, locus YPL240C, strain hsp82, stronger effect = lower value): 1.01
normalized growth (S. cerevisiae deletion strains, locus YPL241C, strain CIN2, stronger effect = lower value): 0.558 (active)
normalized growth (S. cerevisiae deletion strains, locus YPL256C, strain CLN2, stronger effect = lower value): 0.786 (active)
normalized growth (S. cerevisiae deletion strains, locus YPR119W, strain clb2, stronger effect = lower value): 0.804 (active)
normalized growth (S. cerevisiae deletion strains, locus YPR141C, strain kar3, stronger effect = lower value): 1.01
normalized growth (S. cerevisiae deletion strains, locus YPR163C, strain tif3, stronger effect = lower value): 0.984
normalized growth (S. cerevisiae deletion strains, locus YPR167C, strain met16, stronger effect = lower value): 0.622 (active)
normalized growth (S. cerevisiae deletion strains, strain wtn01, stronger effect = lower value): 0.305 (active)
normalized growth (S. cerevisiae strains, strain wild type, stronger effect = lower value): 0.408 (active)
